Experimental findings from PubChem BioAssay (EPA / NIEHS) are described below.

By AC50 is commonly meant the concentration at which the activity in the assay is half-maximal.

The source made the active and inactive calls. How the source made its calls: active means hit-call score of the fitted dose curve at least 0.9, where 1 is the maximum; inactive means score below 0.9.

Read-out in assay [1]: Vascular cell adhesion molecule 1 (VCAM1), VCAM1 (gene 7412)
Briefly: BSK_hDFCGF_VCAM1: BioMAP Diversity Plus: hDFCGF Assay for Vascular cell adhesion molecule 1 (VCAM1) Biomarker Activity (AID 2283065). Particulars: primary human foreskin fibroblasts; actives raise or lower the signal. The gist of the method:
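ELISA readout of VCAM-1 on human dermal fibroblast primary cultures, 24 h after chemical exposure. Gain or loss of signal fitted in both directions against DMSO baseline.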

Read-out in assay [2]: Plasminogen activator inhibitor-1 (PAI1), SERPINE1 (gene 5054)
As to the kind of experiment: BSK_hDFCGF_PAI1: BioMAP Diversity Plus: hDFCGF Assay for Plasminogen activator inhibitor-1 (PAI1) Biomarker Activity (AID 2283066). The note with it: primary human foreskin fibroblasts; actives raise or lower the signal. The gist of the method: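 PAI-1 levels in human dermal foreskin fibroblasts were quantified by ELISA 24 h after dosing, with gain or loss analysed against DMSO. Overt cytotoxicity was checked by sulforhodamine B total-protein staining in parallel cultures.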

Read-out in assay [3]: Intercellular Adhesion Molecule 1 (ICAM1), ICAM1 (gene 3383)
As to the kind of experiment: BSK_KF3CT_ICAM1: BioMAP Diversity Plus: KF3CT Assay for Intercellular Adhesion Molecule 1 (ICAM1) Biomarker Activity (AID 2283067). The note with it: primary human keratinocytes with fibroblasts; actives raise or lower the signal. The gist of the method: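 Cell-surface ICAM-1 was measured by ELISA 24 h after dosing primary human skin keratinocytes co-cultured with fibroblasts. Parallel SRB staining tracked overt cytotoxicity. Gain or loss of signal was fitted relative to DMSO.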

Read-out in assay [4]: Interferon-gamma inducible Protein 10 (IP10), CXCL10 (gene 3627)
As to the kind of experiment: BSK_KF3CT_IP10: BioMAP Diversity Plus: KF3CT Assay for Interferon-gamma inducible Protein 10 (IP10) Biomarker Activity (AID 2283068). Particulars: primary human keratinocytes with fibroblasts; actives raise or lower the signal. The gist of the method:
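Human keratinocyte plus foreskin fibroblast primary co-culture exposed to test chemical for 24 h; IP-10 measured by ELISA. Concentration-response fitted bidirectionally against DMSO control as baseline.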

The nature of assay [5]: BSK_KF3CT_SRB: Viability Assessment in the BioMAP Diversity Plus: KF3CT Assay (AID 2283069).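 Further: read 24 h after compound addition.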 Particulars: primary human keratinocytes with fibroblasts. The method, boiled down: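 Overt cytotoxicity is assessed as total protein by sulforhodamine B staining in parallel human skin co-cultures at 24 h after dosing. DMSO serves as negative control and baseline.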
Read-out in assay [6]: Interleukin-1 alpha (IL1a), IL1A (gene 3552)
As to the kind of experiment: BSK_KF3CT_IL1a: BioMAP Diversity Plus: KF3CT Assay for Interleukin-1 alpha (IL1a) Biomarker Activity (AID 2283070). Particulars: primary human keratinocytes with fibroblasts; actives raise or lower the signal. The method, boiled down:
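Readout is IL-1a level by ELISA, compared bidirectionally with DMSO as baseline. Cells: human keratinocytes co-cultured with foreskin fibroblasts, harvested 24 h post-dose.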

Read-out in assay [7]: TIMP metallopeptidase inhibitor 2 (TIMP2), TIMP2 (gene 7077)
As to the kind of experiment: BSK_KF3CT_TIMP2: BioMAP Diversity Plus: KF3CT Assay for TIMP metallopeptidase inhibitor 2 (TIMP2) Biomarker Activity (AID 2283071). The note with it: primary human keratinocytes with fibroblasts; actives raise or lower the signal. The gist of the method: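 TIMP-2 measured by ELISA at 24 h in human keratinocyte/fibroblast primary co-cultures exposed to chemicals. Both increases and decreases were fitted against DMSO. Parallel cultures were stained with SRB for total protein as an overt-cytotoxicity check.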

Read-out in assay [8]: Transforming growth factor beta 1 (TGFb1), TGFB1 (gene 7040)
As to the kind of experiment: BSK_KF3CT_TGFb1: BioMAP Diversity Plus: KF3CT Assay for Transforming growth factor beta 1 (TGFb1) Biomarker Activity (AID 2283072). Particulars: primary human keratinocytes with fibroblasts; actives raise or lower the signal. The gist of the method:
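ELISA quantifies TGF-b1 at 24 h post-dose in a primary human skin co-culture of keratinocytes and fibroblasts, with gain or loss judged against DMSO. Parallel SRB total-protein staining flags overt cytotoxicity.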

Read-out in assay [9]: C-C motif chemokine 2 (Homo sapiens) (UniProt P13500)
As to the kind of experiment: BSK_KF3CT_MCP1: BioMAP Diversity Plus: KF3CT Assay for Monocyte Chemoattractant Protein 1 (MCP1/CCL2) Biomarker Activity (AID 2283073). The note with it: primary human keratinocytes with fibroblasts; actives raise or lower the signal. The gist of the method:
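ELISA read-out of MCP-1, 24 h post-dose, in primary human skin keratinocytes co-cultured with fibroblasts. Parallel SRB staining monitors cytotoxicity; changes fitted both directions relative to DMSO.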

Read-out in assay [10]: Matrix Metallopeptidase 9 (MMP9), MMP9 (gene 4318)
As to the kind of experiment: BSK_KF3CT_MMP9: BioMAP Diversity Plus: KF3CT Assay for Matrix Metallopeptidase 9 (MMP9) Biomarker Activity (AID 2283074). The note with it: primary human keratinocytes with fibroblasts; actives raise or lower the signal. The gist of the method: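 Values come from bidirectional fitting relative to DMSO of MMP-9 levels, which were measured by ELISA. Measurements were taken 24 h after chemical dosing of a keratinocyte and foreskin fibroblast co-culture.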

Turning to `CC(N)=O`, the result in [1], in assay [2], in assay [3], in assay [4], in [5] and in assay [6] was inactive. Besides, the result in assay [7], in assay [8], in [9] and in assay [10] was inactive.
On to `COC(=O)CCCC(=O)OC`, for which the outcome in assay [1], in assay [2], in assay [3], in [4], in assay [5] and in assay [6] was inactive. The outcome in [7], in assay [8], in assay [9] and in [10] was inactive.
Regarding `Cc1occc(=O)c1O`, the result in assay [1], in assay [2], in assay [3], in assay [4], in [5] and in [6] was inactive. Moreover, the outcome in [7], in assay [8], in assay [9] and in assay [10] was inactive.
For `CC(C)NCC(O)c1ccc(O)c(O)c1` (stereo not given), the outcome in assay [1], in assay [2], in assay [3], in assay [4], in [5] and in assay [6] was inactive. In addition, the result in assay [7], in [8], in [9] and in [10] was inactive.
For the molecule `Cc1ccc(C(C)(C)C)c(O)c1`, the result in assay [1], in assay [2], in assay [3], in assay [4], in assay [5] and in [6] was inactive. Further, the result in assay [7], in [8], in assay [9] and in assay [10] was inactive.
In the case of `CC1=C(C)S(=O)(=O)CCS1(=O)=O`, the result in assay [1], in [2], in assay [3], in assay [4], in assay [5] and in assay [6] was inactive. For the same molecule, the result in assay [7], in assay [8], in assay [9] and in assay [10] was inactive.
As to `O=C(NS(=O)(=O)/C=C/c1cccs1)c1ccc(F)cc1Br`, the result in assay [1], in assay [2], in assay [3], in assay [4], in [5] and in assay [7] was inactive. Moreover, the outcome in assay [8], in assay [9] and in [10] was inactive. In addition, the AC50 in [6] was 2090 nM (active).
As for `OCC(O)CO`, the outcome in assay [1], in assay [2], in assay [3], in assay [4], in [5] and in assay [6] was inactive. Also, the result in assay [7], in [8], in assay [9] and in assay [10] was inactive.
For the molecule `O=C(O)CN(CC(=O)O)CC(=O)O`, the outcome in [1], in [2], in assay [3], in assay [4], in assay [5] and in assay [6] was inactive. Moreover, the result in assay [7], in assay [8], in [9] and in assay [10] was inactive.
Regarding `O=C1CCCCC1`, the result in assay [1], in assay [2], in assay [3], in [4], in [5] and in [6] was inactive. Besides, the result in assay [7], in assay [8], in assay [9] and in assay [10] was inactive.
As for `C/C=C/c1ccc(OC)cc1`, the result in assay [1], in assay [2], in assay [3], in assay [4], in [5] and in assay [6] was inactive. In addition, the outcome in assay [7], in [8], in [9] and in assay [10] was inactive.
For `CCCCCCCC(=O)OC`, the outcome in assay [1], in assay [2], in [3], in assay [4], in assay [5] and in assay [6] was inactive. For the same molecule, the outcome in [7], in assay [8], in assay [9] and in [10] was inactive.
As to `CCCC[C@H]1CN(CC2CCOCC2)C(=O)OC12CCN(C1(C)CCN(C(=O)c3c(C)ncnc3C)CC1)CC2`, the outcome in assay [1], in assay [2], in assay [3], in assay [4], in [5] and in [6] was inactive. Also, the result in [7], in [8], in assay [9] and in [10] was inactive.
Take `CCCCOC(=O)CCCCC(=O)OCCCC`: the outcome in [1], in assay [2], in assay [3], in assay [4], in assay [5] and in assay [6] was inactive. Besides, the result in [7], in assay [8], in assay [9] and in assay [10] was inactive.
